PMK inhibit: inhibitors of Streptococcus pneumoniae phosphomevalonate kinase; purified PMK, PK/LDH-coupled NADH absorbance 340 nm; inhibition, % at 10 µM; 0.49% of 65,000 active;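 active = top-ranked compounds by inhibition in the single 10 µM screen, taking a fixed number of the strongest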;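 also: 0% = full reaction with DMSO carrier and 100% = background rate without enzyme reaction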
Abs 340nm: compounds absorbing at 340 nm; AID 708; fold change at 10 µM; 65,000 tested, under 10 active; compound absorbance at 340 nm, fold over control;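 active = at 10 µM dose, initial 340 nm absorbance at least 2 fold that of control wells; inactive = change under 2 fold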;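 also: initial absorbance extrapolated from kinetic A340 decline of NADH oxidation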
Spn MK inh: S. pneumoniae mevalonate kinase inhibition; 0.48% of 65,000 active; purified MK, PK/LDH-coupled NADH absorbance 340 nm; inhibition, % at 10 µM;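 active = ranked among the strongest by inhibition in the single 10 µM screen, a fixed top-ranked set picked for dose follow-up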
Spn DPM-DC inh: blocks S. pneumoniae diphosphomevalonate decarboxylase; purified DPM-DC, PK/LDH coupled NADH fluorescence; calls only at 10 µM; 0.49% of 65,000 active;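 active = the 320 compounds with the highest percent inhibition in the single-dose primary screen, excluding strongly autofluorescent ones, cut at about 32% in these data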;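 also: kinetic rate of NADH fluorescence loss reporting ADP formed by the decarboxylase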
NADH enzymes: inhibitors of enzymes used to reach an NAD/NADH endpoint; coupled PK/LDH NADH assays, four targets; IC50, µM (top dose mostly 10 µM), inactives show at the highest dose inhibition; 0.02% of 65,000 active;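 active = single-dose screening hits from any of four coupled enzyme assays that gave an IC50 when retested across doses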;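 also: the DPM-DC format reads NADH fluorescence rather than 340 nm absorbance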
Autofluor 339: intrinsic fluorescence of library compounds, ex339/em460 – biochemical, MLSMR library, data from DPM-DC assay, artefact control, profiling panel | compound autofluorescence, ex339/em460 nm, NADH buffer; hits give high values; 1 = no-compound wells, NADH background | fluorescence fold increase at 10 µM | 5.5% of 65,000 active;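 active = at 10 µM, mean starting fluorescence two-fold or more over control wells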;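 also: signal is the first read of a kinetic run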
Active calls of the source: *; i = inactive; / = no result shown; + = active, no number. This is a sample that favours compounds with a hit; in the whole collection about 6.3% have one here.

SMILES | PMK inhibit | Abs 340nm | Spn MK inh | Spn DPM-DC inh | NADH enzymes | Autofluor 339
COc1ccc(C2C3=C(CC(C)(C)CC3=O)Nc3c2c(=O)[nH]c2nc(C)nn32)cc1 (configuration not stated) | 5 | 1.1 | 15 | i | 16% | 2.5*
Cc1cc(C(=O)NCC2CCCO2)n(-c2ccccc2)n1 (configuration not stated) | 20 | 1.1 | 13 | i | 11% | 1.1
CCOc1cc(CN2CCN(C(=O)c3ccco3)CC2)ccc1OC | 0 | 1.1 | 51* | i | 7% | 1
CCOC(=O)CC(=O)CSc1nnc2c(n1)[nH]c1ccccc12 | 34* | 1.2 | 0 | i | 11% | 1
Cc1occc1-c1nnc(SCC(=O)N2CCc3ccccc32)o1 | 8 | 1 | 0 | i | 1% | 1.1
CC(=O)c1cccc(S(=O)(=O)N(Cc2cc3cc4c(cc3[nH]c2=O)OCCO4)CC2CCCO2)c1 (configuration not stated) | 12 | 1.1 | 3 | i | 8% | 1.4
CCOC(=O)C1C2C=CC3(CN(C4CCCC4)C(=O)C13)O2 (configuration not stated) | 7 | 1 | 9 | i | 5% | 1.1
CCc1cc2c(=O)c(-c3cnn(-c4ccccc4)c3)coc2c(CN2CCOCC2)c1O | 14 | 0.97 | 2 | i | 9% | 2.9*
Clc1ccc(OCc2cn3cccnc3n2)c2ncccc12 | 14 | 1 | 0 | / | 7% | 2.1*
O=c1[nH]c2cc3c(cc2cc1CN(CC1CCCO1)S(=O)(=O)c1ccccc1)OCCO3 (configuration not stated) | 0 | 1.1 | 7 | / | 4% | 3.8*
C=CCn1c(-c2ccc(OC)cc2)nc2ccccc21 | 7 | 0.98 | 2 | i | 2% | 1.1
Cc1ccc2[nH]c(=O)c(-c3noc(C(C)C)n3)cc2c1 | 0 | 1.1 | 4 | / | 2% | 2.2*
COc1cc2c(cc1OC)-c1cc(OCCN3CCOCC3)nc(=O)n1CC2 | 1 | 1.1 | 12 | / | 7% | 3.9*
CCOC(=O)N1CC=C2C(C#N)=C(N)C(C#N)(C#N)[C@H](c3ccsc3)[C@H]2C1 | 19 | 1 | 13 | i | 12% | 1.7
CCOc1cc(C2Nc3ccccc3C(=O)N2c2ccccc2OC)ccc1O (configuration not stated) | 5 | 1 | 0 | / | 2% | 2.5*
COc1cccc(N2CCN(Cc3cccnc3)CC2)c1 | 0 | 1.1 | 51* | i | 6% | 1
CCn1c(/C=N/n2cnnc2)nc2ccccc21 | 12 | 1.2 | 3 | / | 8% | 2.1*
CCOC(=O)N1CCN(S(=O)(=O)c2ccc3[nH]cc(C(=O)O)c(=O)c3c2)CC1 | 17 | 1.1 | 3 | i | 10% | 2.4*
Cc1[nH]c2ccc(Br)cc2c(=O)c1CN1CCCCC1 | 8 | 1.1 | 4 | i | 4% | 1.1
CCCCCCc1cc2cc(C(=O)NC)c(=N)oc2cc1O | 6 | 1 | 5 | / | 6% | 2.3*
NS(=O)(=O)c1cc2c(cc1Cl)NC=NS2(=O)=O | 0 | 1 | 2 | i | 2% | 1
CN(C)c1ccc(NC(=O)c2cc3c(=O)n4ccccc4nc3n2C)cc1 | 7 | 1 | 8 | i | 6% | 1.7
CN(C)C=Nc1ncc2c3ccccc3n(CCN(C)C)c2c1C#N | 16 | 1.2 | 10 | i | 16% | 2.3*
COc1cc(NC(=O)C2CCN(S(=O)(=O)c3ccc(Cl)cc3)CC2)ccc1-n1cnnn1 | 11 | 1 | 6 | i | 6% | 1.1
C=CCOC(=O)COc1ccc2c(C)c(C)c(=O)oc2c1 | 8 | 1.1 | 6 | / | 7% | 2.1*
SMILES | PMK inhibit | Abs 340nm | Spn MK inh | Spn DPM-DC inh | NADH enzymes | Autofluor 339
Cc1cccc(S(=O)(=O)c2c(N)n(Cc3ccco3)c3nc4ccccc4nc23)c1 | 0 | 1.1 | 5 | / | 3% | 3.9*
COC(=O)C1=C(C)N(C)C(C)=C(C(=O)OC)C1c1ccc(C(=O)OC)cc1 | 0 | 1.1 | 11 | i | 4% | 1.1
COC(=O)c1ccc(COc2ccc3c4c(c(=O)oc3c2)CCC4)o1 | 3 | 1.1 | 4 | + | 23% | 2.5*
CCCCCC(=O)Nc1ccc2oc(-c3cccnc3)nc2c1 | 14 | 1 | 9 | / | 12% | 3.7*
Cc1cc(NC(=O)CSc2nc(-c3cccs3)cc(C(F)(F)F)n2)no1 | 15 | 1.1 | 0 | i | 6% | 1.2
CC1CCN(S(=O)(=O)c2ccc3[nH]cc(C(=O)NCCN4CCOCC4)c(=O)c3c2)CC1 | 12 | 1 | 0 | / | 2% | 1.8
CSc1nnc(Cn2c(=O)sc3ccccc32)n1CCc1ccccc1 | 15 | 0.99 | 8 | i | 8% | 1.1
Cc1cccn2c(=O)c3cc(C(=O)N4CCCc5ccccc54)n(C)c3nc12 | 12 | 1 | 2 | i | 2% | 1.3
Cc1noc(C)c1S(=O)(=O)N(CC(=O)N1CCn2c1nc1ccccc12)c1ccc(C(C)C)cc1 | 3 | 1 | 6 | i | 3% | 1
C=CCn1c(SCc2nc3ccccc3c(=O)[nH]2)nnc1-c1cc2cc(Cl)ccc2o1 | 10 | 1.1 | 10 | i | 11% | 2.1*
CCN(CC)C(=O)c1cc2c(=O)n3ccccc3nc2s1 | 0 | 1.1 | 2 | / | 1% | 2.1*
Cc1nc2nc[nH]n2c(=O)c1NC(=O)c1c(-c2ccccc2Cl)noc1C | 13 | 1 | 0 | i | 4% | 1.1
CC1=C(C(=O)OCCOC(C)C)C(c2cccnc2)C2=C(CCCC2=O)N1 (configuration not stated) | 1 | 1.1 | 2 | / | 2% | 2.2*
COC(=O)C1=C(C)NC(C)=C(C(=O)OC)C1c1ccccc1[N+](=O)[O-] | 7 | 0.98 | 4 | i | 4% | 0.57
CCOc1ccc2nc(NC(NC(=O)CC)(C(=O)OC)C(F)(F)F)sc2c1 (configuration not stated) | 8 | 1 | 0 | i | 3% | 1
CC(C)(C)NC(=O)C(c1ccco1)N(C(=O)Cn1nnc(-c2ccc(F)cc2)n1)c1ccccc1F (configuration not stated) | 5 | 0.99 | 2 | i | 3% | 1.1
O=C(Nc1cccc(-c2cn3cccnc3n2)c1)c1ccc(Br)o1 | 13 | 1.1 | 2 | / | 8% | 5.2*
CC(OCC(O)CN(C)CCOc1ccccc1)c1ccc(Cl)cc1 (configuration not stated) | 6 | 1 | 26 | i | 11% | 1.1
CCCS(=O)(=O)N1CCCC(C(=O)NCC2CCCO2)C1 (configuration not stated) | 5 | 0.97 | 0 | i | 2% | 1.1
CCOc1ccc(-n2c(-c3ccco3)n[nH]c2=S)cc1 | 11 | 0.99 | 60* | i | 25% | 1.2
Cc1c(NC(=O)C2CCN(S(=O)(=O)c3ccccc3)CC2)c(=O)n(-c2ccccc2)n1C | 14 | 1 | 14 | + | 21% | 1.1
CCOc1ccc2[nH]c(=O)c(CN(CCc3ccccc3)C(=O)c3cnccn3)cc2c1 | 16 | 1.1 | 0 | i | 5% | 1.4
CCOC(=O)N1CCN(c2ncnc3c2[nH]c2ccc(OC)cc23)CC1 | 5 | 1 | 2 | / | 1% | 2.5*
COC(=O)Nc1nnc(-c2ccccc2Cl)s1 | 7 | 1 | 5 | i | 7% | 2.9*

Assay outcomes from PubChem.
